“And” between values parts separate entries of the source, which are not always exact repeats. Identical values can stand only once. Compounds without any hit were thinned out: in the full panel of roughly 83,000, 20% have a hit.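 Cell lines were cultured in 96-well plates, exposed to a single compound concentration, and assessed for percent growth 48 hours later.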 The source made the active and inactive calls. How the source made its calls: active means growth percent below 10; inactive means the rest.

The subject of the assay is SNB-75 CNS. The assay can be described thus: NCI-60 one-dose screen, 48 h (100 = growth as untreated, 0 = no growth, -100 = all killed). Particulars: 10 µM unless noted.
Regarding `CC1CCCC(=O)O1` (centres undefined), the growth is 83.3% (inactive) and 95.6% (inactive). Consider `Cc1ccc(S(=O)(=O)NCN2C(=O)c3ccccc3C2=O)cc1`, for which the growth was 96.9% (inactive). As to `O=C(N/N=C/c1cccc2ccccc12)C1CC1`, the growth was 90.9% (inactive) and 85% (inactive). For the compound `CN(C)CCCNC1=C(Cl)C(=O)c2ccccc2C1=O`, the growth is 64.1% (inactive) and 47.8% (inactive).

For the compound `COc1ccc2nc(Cl)cc(C)c2c1`, the growth is 99.2% (inactive) and 98.3% (inactive). For `CN(C)c1ccc(C(=C2C=CC(=[N+](C)C)C=C2)c2ccccc2Cl)cc1`, the growth is -58.6% (active) and -96.1% (active). As for `OCc1ccccn1`, the growth is 74.5% (inactive). Regarding `Nc1ccccc1SC1CC(=O)N(c2cccc3ccccc23)C1=O` (centres undefined), the growth is 76.4% (inactive). In the case of `CC(=O)Nc1cccc2c1CCCC2` it was 85.4% (inactive) and 101% (inactive); in that of `CCN1CCN(CCNc2nccc(-c3c(-c4cccc(O)c4)nc4sccn34)n2)S1(=O)=O`, 62.6% (inactive) and 50.2% (inactive). Next, `NC(=O)c1ccccc1OCC(O)CO` (centres undefined): 84.5% (inactive); `Nc1ccccc1Nc1ccccc1`: 106% (inactive) and 90.7% (inactive). Consider `N/C(=N\N=C\c1ccc2c(c1)OCO2)N/N=C\c1ccc2c(c1)OCO2`, for which the growth is 113% (inactive) and 135% (inactive).

Regarding `N#C/C(=C/c1c(O)ccc2ccccc12)C(N)=O`, the growth was 87.4% (inactive). Regarding `Oc1ccc(/C=C/c2ccccc2)cc1`, the growth was 68.7% (inactive) and 83.4% (inactive).

For `COc1ccc2ccccc2c1/C=N/N1CCCCC1`, the growth was 87.6% (inactive). In the case of `O=C(Nc1cccc(-n2ccc3c(NC(=O)c4ccccc4)nccc32)c1)c1ccc(Cl)c(C(F)(F)F)c1` it was 16% (inactive) and 84.4% (inactive); in that of `CCOc1ccc(Nc2c3ccccc3nc3ccccc23)cc1`, 77.1% (inactive) and 38.2% (inactive) and 21.5% (inactive); in that of `CCOc1ccc2cc(-c3nn(CC4CCN(C)CC4)c4ncnc(N)c34)ccc2c1`, 50% (inactive) and 33.9% (inactive). As for `C[N+](C)(C)CN1C(=O)c2ccccc2C1=O`, the growth is 77.5% (inactive). For `S=C(S)N1CCCC1`, the growth was 113% (inactive) and 89% (inactive). For the compound `O=C1C2=C(C(=O)c3ccccc31)C(O)(S(=O)(=O)O)C(O)(S(=O)(=O)O)C1N=CC=CC21` (centres undefined), the growth was 61.1% (inactive) and 35.1% (inactive). With `Cc1cc(O)c2c(c1)C(=O)c1cc(O)cc(O)c1C2=O`, the growth is 88% (inactive) and 86.7% (inactive). Take `CCN(CC)CCC(CNc1ccnc2cc(Cl)ccc12)c1ccc(OC)cc1` (centres undefined): the growth is 68.6% (inactive) and 34.1% (inactive). Next, `O=[N+]([O-])c1ccc2nc3c4ccccc4c4ccccc4c3nc2c1`: 74.4% (inactive); `COc1cc2nc(N3CCC[C@@H](NC(=O)C4COc5ccccc5O4)C3)nc(N)c2cc1OC` (some centres undefined): 83.3% (inactive) and 90.3% (inactive); `NC(=S)NN=C1CCC(C2CCCCC2)CC1` (centres undefined): 76.4% (inactive) and 92.8% (inactive). In the case of `CCOC(=O)c1sc(N)nc1-c1ccccc1`, the growth is 94.7% (inactive). Consider `Cc1ccc2nc3c(nc2c1)-c1cccc2cccc-3c12`, for which the growth was 94.9% (inactive). As for `CC(C)N=c1cc2n(-c3ccc(Cl)cc3)c3ccccc3nc-2cc1Nc1ccc(Cl)cc1`, the growth was 68.1% (inactive) and 53.7% (inactive) and 24.1% (inactive). Consider `CCN(CC)CCCC(C)Nc1ccnc2cc(Oc3ccccc3)ccc12` (centres undefined), for which the growth was 62.9% (inactive) and 99.8% (inactive). For the compound `CN1C(=O)C(N=Nc2ccc([N+](=O)[O-])cc2)SC1=S` (centres undefined), the growth was 85.9% (inactive) and 91.5% (inactive). In the case of `COc1ccccc1NC(=O)OCC#CCOC(=O)Nc1ccccc1OC` it was 92.9% (inactive) and 84.7% (inactive); in that of `O[C@H](c1cc(C(F)(F)F)nc2c(C(F)(F)F)cccc12)[C@@H]1CCCCN1`, 29.7% (inactive) and 46.3% (inactive). In the case of `N#C/C(=C1C=C/C(=N/O)C(Br)=C/1)c1ccccc1` it was 23% (inactive); in that of `CC1=C[C@H]2c3c(c(O)c(O)c4oc5cc(O)cc(O)c5c(=O)c34)[C@H](c3cc(O)c(O)c4oc5cc(O)cc(O)c5c(=O)c34)[C@H]2C(C)(C)C1`, 24.1% (inactive) and -10.6% (active). As to `COc1ccc(/C(C#N)=C/c2ccccn2)cc1`, the growth is 99.2% (inactive) and 105% (inactive). On to `CC(=O)Oc1cc(C(=O)O)cc(OC(C)=O)c1OC(C)=O`, for which the growth is 88.1% (inactive) and 90.2% (inactive). Turning to `COc1ccc(Cn2c(NCCN=C(N)N)nc(=O)n(Cc3ccc(F)cc3)c2=O)cc1`, the growth was 55.1% (inactive) and 22.7% (inactive).
